A short description of test [1]: APR_HepG2_CellCycleArrest_24hr: Apredica 24-hour HepG2 Assay for Cell Cycle Arrest (AID 2282905).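 Note: cell cycle arrest scored as ratio of 2N to 4N nuclear DNA content.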 The following applies: imaging, actives raise or lower the signal. An outline of the steps:
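Cell cycle arrest is scored from nuclear DNA content measured by high-content imaging of Hoechst 33342-stained HepG2 cells following 24-hour treatment at ten concentrations up to 200 uM, with DMSO as baseline.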

Test [2] can be described thus: APR_HepG2_NuclearSize_24hr: Apredica 24-hour HepG2 Assay for Nuclear Size (AID 2282907). The following applies: high-content imaging, actives raise or lower the signal. An outline of the steps:
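Compounds in DMSO (final 0.5%) were added to human HepG2 hepatoma cells at ten concentrations up to 200 uM for 24 hr. Fixed nuclei were stained with Hoechst 33342, and nuclear diameter was quantified from automated images.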

Test [3] in a line: APR_HepG2_CellLoss_24hr: Apredica 24-hour HepG2 Assay for Cell Loss (AID 2282908).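 For AC50: fit in both directions so a hit may be cell loss or gain.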 The following applies: high-content imaging. In short, it runs like this:
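Cell number is quantified by fluorescence imaging of Hoechst 33342-stained nuclei following dosing at 0.39–200 uM in 0.5% DMSO. Curves are fitted in both directions from the DMSO baseline.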

Test [4] can be described thus: APR_HepG2_MicrotubuleCSK_24hr: Apredica 24-hour HepG2 Assay for Microtubule CSK Stabilty (AID 2282909). As to conditions: HepG2 microtubule cytoskeleton imaging, actives raise or lower the signal. In short, it runs like this: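 Steps: dose HepG2 for 24 h (0.39–200 uM, 0.5% DMSO); fix 30 min in 3.7% formaldehyde at room temperature; permeabilize; stain alpha-tubulin 60 min; image microtubule cytoskeleton at 20x. Signal change fitted in both directions relative to DMSO.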

Test [5] in a line: APR_HepG2_MitoticArrest_24hr: Apredica 24-hour HepG2 Assay for Mitotic Arrest (AID 2282910). As to conditions: high-content imaging, actives raise or lower the signal. An outline of the steps: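 HepG2 human liver cells were exposed to compounds at 0.39–200 uM (10 concentrations, duplicate) in 0.5% v/v DMSO for 24 hr, then fixed and immunostained for phospho-histone H3 with Hoechst 33342. Mitotic arrest came from HCS fluorescent imaging, fitted bidirectionally against DMSO.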

A short description of test [6]: APR_HepG2_MitoMembPot_24hr: Apredica 24-hour HepG2 Assay for Mitochondrial Membrane Potential (AID 2282911). The following applies: imaging, actives raise or lower the signal. An outline of the steps:
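HepG2 cells exposed 24 h to 0.39–200 uM compounds in duplicate, 0.5% v/v DMSO final. MitoTracker Red CMXRos 250 nM loaded 30 min before formaldehyde fixation; high-content imaging at 20x, bidirectional fit versus DMSO.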

A short description of test [7]: APR_HepG2_MitoMass_24hr: Apredica 24-hour HepG2 Assay for Mitochondrial Mass (AID 2282912). As to conditions: high-content imaging, actives raise or lower the signal. An outline of the steps: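 The liver line HepG2 was dosed in duplicate across a 0.39–200 uM series, with final DMSO held at 0.5% v/v, and harvested at 24 hr. High-content imaging measured mitochondrial dye staining.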

The nature of test [8]: APR_HepG2_p53Act_24hr: Apredica 24-hour HepG2 Assay for p53 Activation (AID 2282913).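 Note: p53 protein immunofluorescence averaged per cell in HepG2 with Hoechst nuclei.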 The following applies: high-content imaging, actives raise or lower the signal. An outline of the steps:
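HepG2 cells exposed 24 h to compounds at 0.39–200 uM in duplicate, 0.5% v/v DMSO final; fixed, permeabilized, stained with anti-p53 antibody and Hoechst 33342; fluorescence imaging; bidirectional curve fit versus DMSO.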

The nature of test [9]: APR_HepG2_CellCycleArrest_72hr: Apredica 72-hour HepG2 Assay for Cell Cycle Arrest (AID 2282914). The following applies: high-content imaging, actives raise or lower the signal. An outline of the steps:
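HepG2 cells exposed 72 h in duplicate to 0.39–200 uM compound, 0.5% DMSO final. Formaldehyde-fixed, Hoechst 33342-stained nuclei imaged at 20x, six fields per well; DNA content per valid cell quantified by cell-cycle image analysis, bidirectional fit versus DMSO.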

A short description of test [10]: APR_HepG2_CellLoss_72hr: Apredica 72-hour HepG2 Assay for Cell Loss (AID 2282915). As to conditions: high-content imaging. An outline of the steps:
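HepG2 cells were exposed for 72 hr to compounds at 0.39–200 uM (ten concentrations, duplicate) in 0.5% v/v final DMSO. Nuclei were stained with Hoechst 33342 after 3.7% formaldehyde fixation, imaged at 20x, and counted; fits bidirectional versus DMSO.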

Test [11] is described as follows: APR_HepG2_P-H2AX_72hr: Apredica 72-hour HepG2 Assay for H2AX Phosphorylation (AID 2282916).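 Note: phospho-histone H2A.x immunostain intensity per cell marking DNA damage.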 The following applies: imaging, actives raise or lower the signal. An outline of the steps: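 Following 72 hr treatment with 0.39–200 uM compound, HepG2 cells were formaldehyde-fixed, permeabilized and stained for phospho-H2A.x; signal was measured by high-content imaging and fitted bidirectionally against DMSO controls.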

Test [12] in a line: APR_HepG2_MitoMembPot_72hr: Apredica 72-hour HepG2 Assay for Mitochondrial Membrane Potential (AID 2282917). As to conditions: imaging, actives raise or lower the signal. In short, it runs like this:
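HepG2 cells exposed 72 h to compounds at 0.39–200 uM (0.5% v/v DMSO, duplicates); MitoTracker Red CMXRos 250 nM loaded 30 min before 3.7% formaldehyde fixation, imaged by HCS fluorescence. Bidirectional fit versus DMSO.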

Test [13] is described as follows: APR_HepG2_MitoticArrest_72hr: Apredica 72-hour HepG2 Assay for Mitotic Arrest (AID 2282918). As to conditions: high-content imaging, actives raise or lower the signal. In short, it runs like this:
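HepG2 cells treated 72 h at 0.39–200 uM, 0.5% DMSO final; formaldehyde-fixed, stained with Hoechst 33342 and phospho-histone H3 antibody, imaged by high-content fluorescence; bidirectional fit versus DMSO.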

Test [14] is described as follows: APR_HepG2_MicrotubuleCSK_72hr: Apredica 72-hour HepG2 Assay for Microtubule CSK Stabilty (AID 2282919). As to conditions: HepG2 microtubule cytoskeleton, high-content imaging, actives raise or lower the signal. In short, it runs like this:
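HepG2 human liver cells were dosed for 72 h at ten concentrations from 0.39 to 200 uM in duplicate (0.5% v/v DMSO final). Fixed, permeabilized cells were immunostained for alpha-tubulin (Cy5) with a Hoechst counterstain and imaged at 20x.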

The nature of test [15]: APR_HepG2_P-H2AX_24hr: Apredica 24-hour HepG2 Assay for H2AX Phosphorylation (AID 2282920). As to conditions: high-content imaging, actives raise or lower the signal. An outline of the steps:
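HepG2 cells dosed 24 h at 0.39–200 uM (10 points, duplicate, 0.5% DMSO final). Formaldehyde-fixed and permeabilized, then immunostained for phospho-H2A.x with Hoechst. Fluorescence quantified by high-content imaging, fitted bidirectionally versus DMSO.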

Test [16] is described as follows: APR_HepG2_StressKinase_72hr: Apredica 72-hour HepG2 Assay for Stress Kinase (AID 2282921). As to conditions: HepG2 stress kinase (phospho-c-Jun) imaging, actives raise or lower the signal. In short, it runs like this:
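Fluorescence intensity of Cy3-tagged anti-phospho-c-Jun antibody, quantified per cell from Hoechst-defined nuclei across six images per well, served as the read-out following 72 h exposure (0.39–200 uM, 0.5% v/v DMSO).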

Test [17] is described as follows: APR_HepG2_StressKinase_24hr: Apredica 24-hour HepG2 Assay for Stress Kinase (AID 2282922). The following applies: HepG2 stress kinase (phospho-c-Jun) imaging, actives raise or lower the signal. In short, it runs like this:
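HepG2 cells exposed 24 hr to compound at 0.39–200 uM (10 concentrations, duplicate), 0.5% v/v DMSO final. Fixed in 3.7% formaldehyde, permeabilized with Triton X-100, immunolabeled for phospho-c-Jun with Hoechst 33342; HCS fluorescence imaging, bidirectional fit versus DMSO.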

Test [18] is described as follows: APR_HepG2_p53Act_72hr: Apredica 72-hour HepG2 Assay for p53 Activation (AID 2282923).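 Note: average cellular p53 protein immunofluorescence intensity in HepG2 cells.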 The following applies: high-content imaging, actives raise or lower the signal. In short, it runs like this:
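HepG2 monolayers receive test compounds in duplicate at ten concentrations (0.39 through 200 uM) for 72 hr. They are then formaldehyde-fixed, antibody-labelled for p53, Hoechst-stained and imaged, with activity fitted bidirectionally versus DMSO.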

Test [19] can be described thus: APR_HepG2_MitoMass_72hr: Apredica 72-hour HepG2 Assay for Mitochondrial Mass (AID 2282924).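 Note: MitoTracker Red CMXRos stain intensity per cell imaged as mitochondrial mass.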 The following applies: high-content imaging, actives raise or lower the signal. In short, it runs like this:
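HepG2 cells were exposed for 72 hr to compounds at 0.39–200 uM (ten concentrations, duplicate, 0.5% v/v DMSO final). Live cells were stained with 250 nM MitoTracker Red CMXRos for 30 min, then fixed in 3.7% formaldehyde and imaged by HCS fluorescence.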

Test [20] in a line: APR_HepG2_NuclearSize_72hr: Apredica 72-hour HepG2 Assay for Nuclear Size (AID 2282925). The following applies: high-content imaging, actives raise or lower the signal. In short, it runs like this: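 HepG2 cells were exposed to compounds at ten concentrations from 0.39 to 200 uM (duplicate, 0.5% DMSO final) for 72 hr. After fixation in 3.7% formaldehyde, nuclei were stained with Hoechst 33342 (2 ug/mL) and imaged at 20x.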

The text below walks through data of PubChem BioAssay (EPA / NIEHS).

Calls of active or inactive are those of the source. Rule for the calls: active = hit-call score of the fitted dose curve at least 0.9, where 1 is the maximum; inactive = score below 0.9.

With `CO[C@@H]1[C@H](OC(=O)NC(=O)CCl)CC[C@]2(CO2)[C@H]1[C@@]1(C)O[C@@H]1CC=C(C)C`, the molecule was called inactive in test [1], in [2], in [3], in [4], in [5] and in [6]. Moreover, the molecule was classed as inactive in test [7], in [8], in test [9], in test [10], in [11] and in test [12]. Also, the result in test [13], in test [14], in test [15], in [16], in [17] and in test [18] was inactive. For the same molecule, the result in [19] and in test [20] was inactive.
With `Cc1ccc([N+](=O)[O-])cc1`, the call in test [2], in [3], in test [4], in [5], in test [6] and in test [7] was inactive. In addition, the result in [8], in test [9], in [10], in [11], in test [12] and in test [13] was inactive. Moreover, the result in [14], in test [15], in [16], in test [17], in test [18] and in [19] was inactive. The call in [20] was inactive.
`CCNS(=O)(=O)C(F)(F)C(F)(F)C(F)(F)C(F)(F)C(F)(F)C(F)(F)C(F)(F)C(F)(F)F`: the AC50 (in general, the concentration at which the activity in the assay is half-maximal) in [1] is 25.2 µM (active); in test [3], 38.9 µM (active); in test [4] it was 56 µM (active); in [5] it was 46.3 µM (active); in test [6], 103 µM (active); in test [9], 36.4 µM (active). Also, the AC50 was 81.5 µM (active) in test [10]; 100 µM (active) in test [11]; 91.2 µM (active) in test [12]; 72.5 µM (active) in test [13]; 77.6 µM (active) in test [14]; 68.5 µM (active) in test [15]. Further, the values for the AC50 in test [16] and in test [20] were 112 µM (active) and 105 µM (active), respectively. The call in test [2], in test [7], in [17] and in test [19] was inactive.
For `CN(C)c1ccccc1`, the molecule was classed as inactive in test [1], in test [2], in test [3], in test [4], in test [5] and in test [6]. Moreover, the molecule was classed as inactive in test [7], in test [8], in test [9], in test [10], in test [11] and in test [12]. Also, the call in [13], in test [14], in test [15], in test [16], in test [17] and in [18] was inactive. Moreover, the outcome in test [19] and in test [20] was inactive.
In the case of `Clc1ccccc1Cl`, the molecule was called inactive in test [1], in test [2], in [3], in test [4], in [5] and in test [6]. The outcome in [7], in test [9], in test [10], in [11], in [12] and in test [13] was inactive. In addition, the outcome in test [14], in [15], in test [16], in test [17], in test [19] and in test [20] was inactive.
Take `Nc1ccc([N+](=O)[O-])cc1`: the result in [2], in test [3], in test [4], in [5], in test [6] and in test [7] was inactive. For the same molecule, the outcome in test [8], in test [9], in test [10], in [11], in [12] and in [13] was inactive. The outcome in test [14], in test [15], in [16], in [17], in test [18] and in test [19] was inactive. For the same molecule, in [20], the outcome was inactive.
For the molecule `CCC[CH2][Sn]([Cl])([CH2]CCC)[CH2]CCC`, the AC50 in [1] is 100 µM (active); in test [3] it was 1.12 µM (active); in [4] it was 0.908 µM (active); in test [5], 0.336 µM (active); in test [7], 100 µM (active); in test [8], 0.388 µM (active). The AC50 in test [9] was 0.0548 µM (active); in test [10] it was 0.574 µM (active); in [11], 0.0111 µM (active); in test [13] it was 0.0382 µM (active); in test [15], 1.41 µM (active); in test [17] it was 3.39 µM (active). Besides, the AC50 in test [18] was 0.0297 µM (active); in test [19], 0.0466 µM (active). The call in test [2], in [6], in [12], in test [14], in [16] and in test [20] was inactive.
